Compounds without any hit were thinned out: in the full panel of roughly 83,000, 20% have a hit.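 Note: values are percent growth. 100 is the growth of untreated cells, values between 100 and 0 indicate rising inhibition; between -100 and 0 indicates cell death.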 The source made the active and inactive calls. How the source made its calls: active means growth percent below 10; inactive means the rest.
These molecules were tested on MDA-MB-468 breast (assay: NCI-60 one-dose screen, 48 h (100 = growth as untreated, 0 = no growth, -100 = all killed)). Settings: 10 µM unless noted.

Compound | growth
NS(=O)(=O)Oc1ccc2c(ccn2C(=O)C23CC4CC(CC(C4)C2)C3)c1 | 90.8% (inactive)
NC(=S)N/N=C1\c2ccccc2-c2c(F)c(F)c(F)c(F)c21 | 25.8% (inactive)
CCC(=O)Oc1ccc2ccccc2c1 | 96.8% (inactive)
Cc1ccc2c(n1)C(=O)C(Cl)=C(Nc1cccc(C(F)(F)F)c1)C2=O | -65.2% (active)
COC(=O)c1ccc2c(c1)nc(-c1cc3ccccc3[nH]c1=O)n2-c1cc(C(C)(C)C)[nH]n1 | 101% (inactive)

From PubChem BioAssay (NCI)
